This passage reports Percent Effect results from ChEMBL document CHEMBL3988442, “University of Dundee, Small-Polar-MMV Screening Library” (2021).

Common to all, as to parameters: scale not given: direction of the effect not stated beside the values
For assay [1], the target named is Protein translocase subunit SecA (Escherichia coli (strain K12)) (UniProt P10408). Description: Assay to Identify E. coli SecA ATPase Inhibitors. In kind it is functional. The conditions noted are these: 30 µM.
For assay [2], the target named is T1, Ubiquitin-activating enzyme e1, putative (Leishmania donovani (strain BPK282A1)) (UniProt E9BSI1).
T1 sequence (whole entry): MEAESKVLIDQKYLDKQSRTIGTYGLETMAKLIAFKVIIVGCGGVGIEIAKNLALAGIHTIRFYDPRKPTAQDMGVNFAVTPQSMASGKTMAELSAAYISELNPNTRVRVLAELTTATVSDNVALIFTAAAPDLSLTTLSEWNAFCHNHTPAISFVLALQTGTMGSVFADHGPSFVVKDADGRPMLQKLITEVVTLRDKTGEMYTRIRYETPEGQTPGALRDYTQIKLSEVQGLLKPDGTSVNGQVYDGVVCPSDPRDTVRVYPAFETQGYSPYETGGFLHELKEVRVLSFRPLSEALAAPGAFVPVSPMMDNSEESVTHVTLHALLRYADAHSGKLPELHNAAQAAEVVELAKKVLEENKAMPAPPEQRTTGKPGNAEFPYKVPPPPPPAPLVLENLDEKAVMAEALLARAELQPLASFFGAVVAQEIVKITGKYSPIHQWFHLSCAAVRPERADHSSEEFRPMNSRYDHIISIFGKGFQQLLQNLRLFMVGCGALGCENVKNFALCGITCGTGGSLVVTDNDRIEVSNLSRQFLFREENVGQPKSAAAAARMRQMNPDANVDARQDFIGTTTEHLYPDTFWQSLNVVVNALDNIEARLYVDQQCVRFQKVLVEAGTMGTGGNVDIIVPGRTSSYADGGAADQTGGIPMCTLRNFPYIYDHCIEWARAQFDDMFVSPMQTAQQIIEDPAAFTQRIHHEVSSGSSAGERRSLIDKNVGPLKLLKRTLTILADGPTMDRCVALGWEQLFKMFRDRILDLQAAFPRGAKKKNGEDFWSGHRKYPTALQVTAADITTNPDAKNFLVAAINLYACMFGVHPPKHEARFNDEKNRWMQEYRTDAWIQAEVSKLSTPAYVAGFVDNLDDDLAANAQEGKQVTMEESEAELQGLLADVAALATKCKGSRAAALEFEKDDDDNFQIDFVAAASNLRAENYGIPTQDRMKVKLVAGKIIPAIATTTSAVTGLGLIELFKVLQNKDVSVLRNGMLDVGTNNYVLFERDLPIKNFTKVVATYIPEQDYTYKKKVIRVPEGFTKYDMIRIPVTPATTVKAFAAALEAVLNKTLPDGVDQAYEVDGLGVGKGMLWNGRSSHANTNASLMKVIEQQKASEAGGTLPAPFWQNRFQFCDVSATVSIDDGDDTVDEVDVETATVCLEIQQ
Nature of the assay: Leishmania donovani Ubiquitin Activating Enzyme (LdE1). In kind it is functional. The conditions noted are these: 30 µM.

Assay [3] deals with AMP-activated protein kinase, AMPK (Homo sapiens) (UniProt P54646+O43741+P54619+Q9UGJ0+Q9Y478+Q13131+Q9UGI9). Nature of the assay: AMP-dependent Kinase enzyme assay. An in vitro enzyme assay that detects ADP turnover that is directly proportional to AMPK activity. This uses naive AMPK that is activated during the assay with MK-8722. It counts as functional. The note with it: 30 µM.

Assay [4] has as its target Sialic acid-binding Ig-like lectin 9 (Homo sapiens) (UniProt Q9Y336). Description: Hs-Siglec9 ALPHAscreen SOP 20170721. The note with it: 10 µM.
Another assay deals with Trypanosoma cruzi. Nature of the assay: Trypanosoma cruzi phosphomannomutase and mannose-1-phosphate guanylyltransferase assay. In kind it is functional. The note with it: 10 µM.
Assay [5] deals with T2, Arginase-2, mitochondrial (Homo sapiens) (UniProt P78540).
T2 sequence (whole entry): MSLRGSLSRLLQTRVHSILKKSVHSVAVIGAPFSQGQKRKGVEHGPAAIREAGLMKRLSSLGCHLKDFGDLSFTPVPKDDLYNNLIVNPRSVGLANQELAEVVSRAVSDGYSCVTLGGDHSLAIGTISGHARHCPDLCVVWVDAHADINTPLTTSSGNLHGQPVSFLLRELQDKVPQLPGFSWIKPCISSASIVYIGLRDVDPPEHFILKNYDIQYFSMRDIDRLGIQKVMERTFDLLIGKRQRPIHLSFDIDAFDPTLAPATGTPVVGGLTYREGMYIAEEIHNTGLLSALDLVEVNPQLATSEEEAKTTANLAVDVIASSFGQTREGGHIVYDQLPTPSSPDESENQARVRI
Description: in vitro enzyme assay to detect the production of urea directly proportional to the activity of Arginase II. Note: in the data most compounds retested in dose-response had high values. The conditions noted are these: 33.3 µM. In kind it is functional.

In assay [6] the target is T3, Proteasome subunit beta (Trypanosoma cruzi) (UniProt O96673).
T3 sequence (whole entry): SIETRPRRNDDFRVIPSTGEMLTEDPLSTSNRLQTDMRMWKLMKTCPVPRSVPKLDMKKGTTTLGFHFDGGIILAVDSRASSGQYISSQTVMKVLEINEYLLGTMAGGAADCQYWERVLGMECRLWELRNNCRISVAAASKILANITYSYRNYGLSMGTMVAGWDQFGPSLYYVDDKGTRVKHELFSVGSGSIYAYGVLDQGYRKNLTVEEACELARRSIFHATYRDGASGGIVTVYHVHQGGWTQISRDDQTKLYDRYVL
Nature of the assay: Trypanosoma cruzi proteasome chymotrypsin-like activity (TcProtChymo) assay. Note: in the data most compounds retested in dose-response had high values. In kind it is functional. The conditions noted are these: 9.37 µM.

The next assay is filed under the species Homo sapiens. Description: To identify inhibition of the IFN signalling (Jak-Stat) pathway via expression of an eGFP reporter gene under the control of an IFN-stimulated response element (ISRE) containing MxA promoter. It counts as functional. The conditions noted are these: 30 µM.
Assay [7] deals with T4, Tyrosyl-tRNA synthetase, putative (Trypanosoma cruzi (strain CL Brener)) (UniProt Q4DSP6).
T4 sequence (whole entry): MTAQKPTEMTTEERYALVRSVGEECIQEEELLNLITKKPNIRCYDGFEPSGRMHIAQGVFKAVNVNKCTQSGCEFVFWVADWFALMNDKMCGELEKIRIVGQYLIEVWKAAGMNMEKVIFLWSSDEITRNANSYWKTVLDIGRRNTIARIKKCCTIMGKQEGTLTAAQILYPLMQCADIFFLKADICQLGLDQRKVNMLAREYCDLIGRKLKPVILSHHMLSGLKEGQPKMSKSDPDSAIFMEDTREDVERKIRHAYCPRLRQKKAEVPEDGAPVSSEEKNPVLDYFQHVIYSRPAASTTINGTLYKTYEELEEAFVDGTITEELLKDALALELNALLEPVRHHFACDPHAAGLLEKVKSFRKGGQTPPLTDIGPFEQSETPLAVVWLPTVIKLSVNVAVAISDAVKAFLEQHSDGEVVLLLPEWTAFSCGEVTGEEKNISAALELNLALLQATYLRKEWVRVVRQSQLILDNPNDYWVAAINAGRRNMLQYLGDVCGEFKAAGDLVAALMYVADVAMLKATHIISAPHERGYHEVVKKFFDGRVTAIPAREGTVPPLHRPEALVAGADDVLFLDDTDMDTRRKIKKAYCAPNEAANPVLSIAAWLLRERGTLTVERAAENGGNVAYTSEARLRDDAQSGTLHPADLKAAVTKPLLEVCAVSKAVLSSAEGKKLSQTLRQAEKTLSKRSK
Description: Trypanosoma cruzi tyrosyl tRNA synthetase (TcYRS) _High Tyrosine SOP. Note: in the data most compounds retested in dose-response had high values. In kind it is functional. The note with it: 30 µM.

For assay [8], the target named is T4, Tyrosyl-tRNA synthetase, putative (Trypanosoma cruzi (strain CL Brener)). Nature of the assay: Trypanosoma cruzi tyrosyl tRNA synthetase (TcYRS) SOP. The conditions noted are these: 30 µM. In kind it is functional.
Assay [9] has as its target Chromo domain-containing protein 1 (Saccharomyces cerevisiae (strain ATCC 204508 / S288c) (Baker's yeast)) (UniProt P32657). Description: ScCHD-1 Enzyme Inhibition Assay. Note: in the data most compounds retested in dose-response had high values. It counts as functional. The note with it: 30 µM.

For some of these results: Potency and affinity values are given separately.

Sequence of Chromo domain-containing protein 1 (Saccharomyces cerevisiae (strain ATCC 204508 / S288c) (Baker's yeast)) (P32657 whole entry, the tested form may be a part): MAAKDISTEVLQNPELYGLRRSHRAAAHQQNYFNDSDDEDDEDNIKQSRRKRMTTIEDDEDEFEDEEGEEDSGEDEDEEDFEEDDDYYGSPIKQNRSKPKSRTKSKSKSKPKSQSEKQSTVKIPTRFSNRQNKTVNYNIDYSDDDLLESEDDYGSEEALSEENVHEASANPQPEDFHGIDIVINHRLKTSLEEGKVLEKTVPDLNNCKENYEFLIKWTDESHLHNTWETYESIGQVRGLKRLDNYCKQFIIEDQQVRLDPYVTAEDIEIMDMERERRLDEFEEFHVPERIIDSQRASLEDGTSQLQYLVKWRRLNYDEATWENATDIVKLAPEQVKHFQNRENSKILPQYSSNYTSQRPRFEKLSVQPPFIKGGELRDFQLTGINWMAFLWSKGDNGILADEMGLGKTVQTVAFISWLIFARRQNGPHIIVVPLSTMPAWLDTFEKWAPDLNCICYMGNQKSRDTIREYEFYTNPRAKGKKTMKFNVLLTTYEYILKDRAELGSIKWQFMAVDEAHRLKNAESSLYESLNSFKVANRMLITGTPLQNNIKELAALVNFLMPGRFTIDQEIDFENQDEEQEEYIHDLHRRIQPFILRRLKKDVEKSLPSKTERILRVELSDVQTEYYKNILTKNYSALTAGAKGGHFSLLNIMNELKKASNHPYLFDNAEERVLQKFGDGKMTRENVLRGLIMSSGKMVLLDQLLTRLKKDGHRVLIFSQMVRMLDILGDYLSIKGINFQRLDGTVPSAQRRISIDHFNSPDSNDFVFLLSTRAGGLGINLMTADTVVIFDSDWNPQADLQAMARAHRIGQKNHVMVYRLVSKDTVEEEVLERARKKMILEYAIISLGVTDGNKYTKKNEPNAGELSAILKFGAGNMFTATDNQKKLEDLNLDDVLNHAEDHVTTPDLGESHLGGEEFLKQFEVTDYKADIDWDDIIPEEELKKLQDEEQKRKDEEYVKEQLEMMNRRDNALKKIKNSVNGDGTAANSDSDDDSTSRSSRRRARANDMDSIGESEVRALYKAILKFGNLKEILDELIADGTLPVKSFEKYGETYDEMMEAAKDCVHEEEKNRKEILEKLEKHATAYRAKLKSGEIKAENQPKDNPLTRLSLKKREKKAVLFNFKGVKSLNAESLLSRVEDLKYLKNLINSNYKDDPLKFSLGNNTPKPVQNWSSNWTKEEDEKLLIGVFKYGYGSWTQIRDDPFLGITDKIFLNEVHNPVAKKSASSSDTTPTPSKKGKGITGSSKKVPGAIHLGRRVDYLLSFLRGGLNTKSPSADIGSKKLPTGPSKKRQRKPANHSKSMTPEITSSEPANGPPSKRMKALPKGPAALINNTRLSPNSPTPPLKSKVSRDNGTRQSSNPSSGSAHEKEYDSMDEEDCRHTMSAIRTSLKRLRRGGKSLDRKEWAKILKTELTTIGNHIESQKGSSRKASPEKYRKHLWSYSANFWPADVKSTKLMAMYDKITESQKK
Sequence of Sialic acid-binding Ig-like lectin 9 (Homo sapiens) (Q9Y336 whole entry): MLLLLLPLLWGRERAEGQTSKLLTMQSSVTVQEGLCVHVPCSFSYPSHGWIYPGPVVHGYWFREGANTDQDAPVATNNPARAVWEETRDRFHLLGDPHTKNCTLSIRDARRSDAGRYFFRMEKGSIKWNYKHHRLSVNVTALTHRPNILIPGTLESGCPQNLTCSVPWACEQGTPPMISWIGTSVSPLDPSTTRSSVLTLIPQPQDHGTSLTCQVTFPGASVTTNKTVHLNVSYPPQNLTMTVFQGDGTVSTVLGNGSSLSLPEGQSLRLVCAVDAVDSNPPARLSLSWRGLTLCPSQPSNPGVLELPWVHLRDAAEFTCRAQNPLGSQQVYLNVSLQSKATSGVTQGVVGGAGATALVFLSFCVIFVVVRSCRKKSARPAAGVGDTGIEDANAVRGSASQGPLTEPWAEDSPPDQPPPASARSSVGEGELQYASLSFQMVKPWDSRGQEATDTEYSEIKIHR
Sequence of Protein translocase subunit SecA (Escherichia coli (strain K12)) (P10408 whole entry): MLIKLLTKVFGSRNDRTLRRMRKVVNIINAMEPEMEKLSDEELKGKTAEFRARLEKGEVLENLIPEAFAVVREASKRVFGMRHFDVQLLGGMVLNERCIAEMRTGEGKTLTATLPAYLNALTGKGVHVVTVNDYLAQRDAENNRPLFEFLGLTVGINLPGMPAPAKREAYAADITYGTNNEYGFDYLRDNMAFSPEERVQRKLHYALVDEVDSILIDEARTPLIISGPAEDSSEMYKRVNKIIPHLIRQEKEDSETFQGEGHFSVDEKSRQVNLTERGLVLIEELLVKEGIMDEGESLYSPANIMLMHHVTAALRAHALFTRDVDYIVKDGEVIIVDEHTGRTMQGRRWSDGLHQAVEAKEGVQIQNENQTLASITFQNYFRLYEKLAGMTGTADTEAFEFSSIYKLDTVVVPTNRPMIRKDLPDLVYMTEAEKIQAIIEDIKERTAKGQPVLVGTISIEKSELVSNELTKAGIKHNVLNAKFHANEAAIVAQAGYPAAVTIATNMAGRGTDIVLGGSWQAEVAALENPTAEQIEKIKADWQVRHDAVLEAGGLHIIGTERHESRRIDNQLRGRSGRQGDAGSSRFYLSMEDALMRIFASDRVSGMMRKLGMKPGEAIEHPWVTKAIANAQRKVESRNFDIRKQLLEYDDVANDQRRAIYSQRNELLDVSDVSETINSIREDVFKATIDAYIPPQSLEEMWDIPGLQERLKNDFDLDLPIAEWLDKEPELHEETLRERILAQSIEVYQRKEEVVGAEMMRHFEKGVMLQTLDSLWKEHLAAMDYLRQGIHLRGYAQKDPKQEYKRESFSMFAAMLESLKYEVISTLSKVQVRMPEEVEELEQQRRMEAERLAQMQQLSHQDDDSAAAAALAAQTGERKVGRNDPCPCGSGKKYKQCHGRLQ

On to `COc1cccc(C2CCCN2C(=O)c2cc3c([nH]c2=O)CCC3)c1` (stereo not drawn), for which the Percent Effect in assay [1] was -1.17%; in [2], 5.41%; in assay [3] it was 0.0672%; in assay [4], -4.05%; in the assay on Trypanosoma cruzi, 1.17%; in assay [5], 25%. Besides, the Percent Effect in assay [6] was 16%; in the assay listed under Homo sapiens it was 5.64%; in [7], 7.92%; in assay [8], 6.1%; in assay [9], -6.8%.

In the case of `O=C(CC1CC1)N1CC[C@H]2[C@@H]1CCC(=O)N2c1cccnc1`, the Percent Effect in [1] is 3.01%; in assay [2], 10.8%; in assay [3] it was 7.09%; in [4] it was -6.56%; in the assay with Trypanosoma cruzi, -4.79%; in assay [5], 4.14%. Also, the Percent Effect in [6] was 22.9%; in the assay listed under Homo sapiens, 2.55%; in [7], 1.08%; in [8] it was 12.8%; in assay [9], -1.6%.

Take `CN(C)CCOCC1CN(CC2CCOCC2)Cc2nnn(C)c21` (stereo not drawn): the Percent Effect in [1] is -5.87%; in assay [2] it was 10.8%; in assay [3] it was 1.42%; in assay [4], -2.51%; in the assay on Trypanosoma cruzi, -5.96%; in [5], 1.24%. In addition, the Percent Effect was 8.67% in assay [6]; 17% in the assay listed under Homo sapiens; 5.38% in assay [7]; 11.1% in assay [8]; -4.9% in [9].

As for `CNCC(=O)N1CCCC(c2nccnc2Oc2cccc(F)c2)C1` (stereo not drawn), the Percent Effect in assay [1] is -7.42%; in [2], 10.7%; in assay [3] it was 10%; in [4] it was -1.6%; in the assay on Trypanosoma cruzi, -3.74%; in [5] it was -3.03%. The Percent Effect is 9.25% in assay [6]; 11.8% in the assay filed under Homo sapiens; 3.19% in [7]; 3.85% in assay [8]; -4.73% in assay [9].

Take `CN(Cc1ccc(N2CCCCC2)cc1)Cc1noc(C(C)(C)C)n1`: the Percent Effect was -2.34% in assay [1]; -13% in assay [2]; -0.29% in assay [3]; 2.11% in assay [4]; 0.492% in the assay on Trypanosoma cruzi; 0% in [5]. The Percent Effect in assay [6] is 13.8%; in the assay listed under Homo sapiens it was 9.08%; in [7], -2.15%; in assay [8], -6.17%; in assay [9] it was -1.32%.

Consider `Cc1cnn(CCNCc2csc(C)n2)c1`, for which the Percent Effect in assay [1] is -1.46%; in assay [2], -5.33%; in assay [3], -1.53%; in [4], -3.7%; in the assay on Trypanosoma cruzi it was -0.876%; in assay [5], -2.6%. The Percent Effect in assay [6] came out at 7.5%; in the assay filed under Homo sapiens, 1.61%; in assay [7] it was 3.83%; in assay [8], 6.17%; in [9], 0.841%.

Turning to `CCOc1ccnc(N2CCN(C(=O)c3cccnc3O)CC2)n1`, the Percent Effect was -3.86% in assay [1]; 17.7% in [2]; -4.02% in assay [3]; 2.97% in assay [4]; 0.283% in the assay with Trypanosoma cruzi; 4.56% in [5]. Also, the Percent Effect is 4.5% in [6]; 2.56% in the assay listed under Homo sapiens; 15.3% in assay [7]; 26.6% in assay [8]; -4.5% in assay [9].

Turning to `CC(Cn1cccn1)NC(=O)Nc1nccs1` (stereo not drawn), the Percent Effect in [1] was -5.47%; in assay [2] it was 10.4%; in [3], 1.39%; in assay [4] it was 4.54%; in the assay with Trypanosoma cruzi, -3.37%; in assay [5], 0.712%. For the same compound, the Percent Effect in [6] is 5.57%; in the assay listed under Homo sapiens it was 17.5%; in assay [7], 4.85%; in [8], 19.5%; in assay [9] it was -5.22%.
